BAP1 block = blocks human BAP1 ubiquitin-AMC hydrolysis. Q92560. recombinant BAP1, Ub-AMC hydrolysis fluorescence kinetic; stronger effect = lower value. calls only at 20 µM. actives 0.48% (n = 72,000). AID 436;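 active means activity remaining at or below 50% of control, provided the compound also passes the data quality filters; inactive means the rest, including low values that fail the filters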
M1 agonist = activates the M1 muscarinic receptor | actives 3% (n = 64,000) | CHO-M1 cells, Fluo-4 calcium fluorescence, agonist mode; stronger effect = higher value | B-score at 10 µM | AID 626;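 active means fluorescence rise, raw or as B-score row- and column-corrected plate score, outside the 99.7% band of its plate's samples, either direction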
WNV protease inh = blocks West Nile virus NS2B-NS3 protease activity. P06935. z-score (concentration not given with the values). AID 577. actives 0.18% (n = 65,000). WNV NS2B-NS3 protease, fluorogenic substrate Ex360/Em465; stronger effect = lower value; in the data active means z-score below about -3
Target sequence (P06935 1371-1501 limits assumed): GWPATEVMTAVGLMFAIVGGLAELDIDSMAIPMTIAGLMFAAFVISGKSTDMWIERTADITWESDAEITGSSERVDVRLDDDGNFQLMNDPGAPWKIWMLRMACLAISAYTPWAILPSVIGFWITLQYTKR
Target sequence (P06935 1502-1679 limits assumed): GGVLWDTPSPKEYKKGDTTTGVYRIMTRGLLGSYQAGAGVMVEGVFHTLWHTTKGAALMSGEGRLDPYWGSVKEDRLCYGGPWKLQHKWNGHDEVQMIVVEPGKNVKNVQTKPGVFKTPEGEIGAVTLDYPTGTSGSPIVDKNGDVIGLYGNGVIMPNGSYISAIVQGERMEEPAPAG
M1 antagonist = antagonists of rat M1 muscarinic receptor; actives 3.4% (n = 64,000); B-score at 10 µM; AID 628; P08482; CHO-M1 cells, Fluo-4 calcium, ACh EC80 antagonist mode; stronger effect = lower value;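 active means calcium fluorescence response, raw or row-and-column corrected B-score, differing from the plate sample mean either way at a set confidence level, mostly lower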
A340 absorber = compound absorbs light at 340 nm; fold change at 10 µM; 65,000 tested, under 10 active; compound absorbance at 340 nm, fold over control; AID 708;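 active means at 10 µM dose, initial 340 nm absorbance at least 2 fold that of control wells; inactive means change under 2 fold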;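 further: initial absorbance extrapolated from kinetic A340 decline of NADH oxidation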
Autofluor 339 = intrinsic fluorescence of library compounds, ex339/em460 – biochemical, MLSMR library, data from DPM-DC assay, artefact control, profiling panel | compound autofluorescence, ex339/em460 nm, NADH buffer; stronger effect = higher value; 1 = no-compound wells, NADH background | fluorescence fold increase at 10 µM | actives 5.5% (n = 65,000) | AID 709;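 active means at 10 µM, mean starting fluorescence two-fold or more over control wells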;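 further: signal is the first read of a kinetic run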
Numbers stand for hits; - = inactive; . = no result given; + = active, no number. Only some compounds are listed: those with a hit (about 9.7% of all), similar ones and a draw of the others.

SMILES | BAP1 block | M1 agonist | WNV protease inh | M1 antagonist | A340 absorber | Autofluor 339
CC1=C(C(=O)OCC2CCCCC2)C(c2ccc(Cl)cc2)NC(=O)N1 (stereo not given) | - | . | . | . | . | .
CC(=O)Nc1cccc(NC(=O)c2c(-c3c(Cl)cccc3Cl)noc2C)c1 | - | - | - | - | - | -
CCOC(=O)c1[nH]c2cc3c(cc2c1NC(=O)CN1CCc2ccccc2C1)OCO3 | . | - | - | - | - | 2.3
O=C(CN1C(=O)c2cccc3cccc1c23)N1CCN(c2cccc(Cl)c2)CC1 | - | - | - | - | - | 2.4
CCCCNC(=O)Nc1c(C(=O)OCC)[nH]c2ccccc12 | - | - | - | - | - | -
Clc1ccc2c(c1)C1OCCC1C(c1ccco1)N2 (stereo not given) | - | - | - | - | - | 3.7
CC(NC(=O)c1nn2c(c1Cl)NC(c1ccc(Cl)cc1)CC2C(F)(F)F)c1ccccc1 (stereo not given) | - | . | . | . | . | .
CCOC(=O)c1sc(NC(=O)c2ccc(CC)s2)nc1C | . | - | - | - | - | 3.3
Cc1cc2c3nonc3ccc2n1-c1ccccc1 | . | - | - | - | - | 2.25
Cc1c(Cl)c([N+](=O)[O-])nn1CC(=O)Nc1cc(Oc2ccccc2)cc(Oc2cccnc2)c1 | - | . | . | . | . | .
COc1ccc(C(=O)NCc2n[nH]c(=S)n2-c2ccccc2)c(OC)c1 | - | . | . | . | . | .
COc1ccc(NC(=O)C23CC4CC(CC(C4)C2)C3)cc1OC | - | . | . | . | . | .
COC(=O)CSC1=C(C#N)C(c2ccc(C)cc2)C2=C(CCCC2=O)N1 (stereo not given) | . | . | -5 | . | - | -
COc1ccc(C2CC(C(F)(F)F)n3ncc(C(=O)NC(C)C)c3N2)cc1OC (stereo not given) | - | . | . | . | . | .
Clc1c(-c2nnc3n2CCCCC3)sc2ccccc12 | - | - | - | - | - | -
COC(=O)c1ccc(COc2ccc3c4c(c(=O)oc3c2)CCC4)o1 | - | - | - | - | - | 2.47
O=C(c1ccc2nc(NC(=O)C34CC5CC(CC(C5)C3)C4)sc2c1)N1CCCCC1 | - | . | . | . | . | .
COc1ccc(NC(=O)COc2ccccc2C(C)C)c(OC)c1 | - | . | . | . | . | .
COC(=O)c1ccccc1NC(=O)c1ccc(-c2ccccc2F)o1 | . | - | - | - | - | 2.2
Cc1cc(N2CCN(c3ccccc3)CC2)nc(-c2ccccc2)n1 | - | - | - | - | - | -
COc1cc(NC(=O)c2cc3c(=O)n(C)c4ccccc4c3n2C)cc(OC)c1OC | - | - | - | - | - | 2.03
O=C1CN(C(=O)c2ccc(N3CCCCC3)c([N+](=O)[O-])c2)c2ccccc2N1 | - | . | . | . | . | .
CSc1nsc(SCCN2C(=O)c3ccccc3C2=O)n1 | - | - | - | 2.34 | - | -
CCN(CC)c1ccc2cc(-c3nc4ccccc4[nH]3)c(=O)oc2c1 | - | 419 | - | -21 | - | -
CCCn1c(SCc2cc(=O)oc3ccc4ccccc4c23)n[nH]c1=O | . | - | - | - | - | 2.1
SMILES | BAP1 block | M1 agonist | WNV protease inh | M1 antagonist | A340 absorber | Autofluor 339
Cc1cc(C)c(C#N)c(SCC(=O)CC(=O)OC(C)C)n1 | - | - | - | - | - | 3
COc1ccc(N(Cc2cc3cc(OC)ccc3[nH]c2=O)C(=O)c2cccnc2)cc1 | . | - | - | - | - | 2.7
COCCNC(=O)c1cc2c(=O)n3cccc(C)c3nc2n1C | . | - | - | - | - | 2.1
Cc1cc(C)n(-c2ccc(C(=O)NC3=NCCS3)cc2)n1 | - | - | - | - | - | -
Cc1nn(-c2ccccc2)c2sc(C(=O)OCn3nnc4ccccc4c3=O)cc12 | + | - | - | - | - | -
O=C(Cn1cnnn1)OCC(=O)c1ccc(Cl)s1 | - | - | - | - | - | 2.3
CC(C)(C)C(=O)C1C(c2cccc3ccccc23)C(C#N)(C#N)C2c3ccccc3C=CN12 (stereo not given) | - | . | . | . | . | .
CCc1nc(-c2ccc(-c3ccc(OC)cc3)nc2OC)no1 | . | - | - | - | - | 2.1
CCOc1nc(-c2ccc(OC)cc2)ccc1-c1noc(-c2ccncc2)n1 | - | - | - | - | - | 3
CN1c2ccccc2-c2nc3ccccc3n2C1c1ccccn1 (stereo not given) | . | - | - | - | - | 2.2
CC(C)(O)C12CC3CC(CC(C3)C1)C2 | - | . | . | . | . | .
CCC(=O)Nc1c(C#N)c2nc3ccccc3nc2n1-c1ccc(C)cc1 | - | 4.3 | - | - | - | 3.7
Cc1cc(N2CCN(C(=O)c3ccco3)CC2)n2nc(-c3cccc(F)c3)cc2n1 | . | 2.9 | - | - | - | -
COc1ccccc1Nc1n[nH]c(=S)n1-c1ccccc1OC | - | . | . | . | . | .
O=C(Nc1ccc2oc(-c3ccccc3)nc2c1)c1cccnc1 | - | - | - | - | - | -
O=C(c1ccc(Cl)cc1)c1ccc(OCC(O)CN2CCOCC2)cc1 (stereo not given) | - | - | - | - | - | -
CCOC(=O)c1c(C)oc2cc(Br)c(OC(=O)c3ccco3)cc12 | - | . | . | . | . | .
O=C(O)c1cc(NCc2ccc3c(c2)OCO3)ccc1N1CCOCC1 | - | - | - | - | - | 2.45
NC(=O)c1nsc(C(=O)N(CC(=O)NCc2ccc3c(c2)OCO3)C2CCCCC2)c1N | . | - | - | - | - | 2.9
Cc1cc2nc(-c3cccnc3SCC(=O)NCc3ccco3)[nH]c2cc1C | . | - | - | - | - | 3.7
CC(C)Cn1c(N2CCCCC2)nc2c1c(=O)[nH]c(=O)n2C | - | . | . | . | . | .
Cc1ccc([N+](=O)[O-])cc1NC1OC(CO)C(O)C(O)C1O (stereo not given) | - | . | . | . | . | .
Cc1cc(OCc2nn[nH]n2)c2c(C)c(CC(=O)O)c(=O)oc2c1 | - | - | - | - | - | 3.86
CC1CCN(C(=O)C2CCN(C(=O)c3cc4sccc4n3Cc3ccc(F)cc3)CC2)CC1 | - | - | - | - | - | -
Cn1c(=O)c2ncn(CC(=O)Nc3ccc4oc(-c5cccc6ccccc56)nc4c3)c2n(C)c1=O | - | - | - | - | - | 3.7
SMILES | BAP1 block | M1 agonist | WNV protease inh | M1 antagonist | A340 absorber | Autofluor 339
COCc1cc(C)nc(N)c1C#N | - | - | - | - | - | -
COCc1cc(=O)n2c([nH]c3ccccc32)c1C#N | . | . | - | . | - | 4.8
CCOC(=O)N1CCN(C(=O)c2cc(Cl)c(Cl)cc2C(=O)O)CC1 | - | 4.6 | - | - | - | -
COc1cccc2[nH]c3c(N4CCC(C)CC4)ncnc3c12 | - | - | - | - | - | 3.7
COc1ccccc1-c1nnc(NC(=O)c2ccc(S(=O)(=O)N(C)Cc3ccccc3)cc2)o1 | - | - | - | - | - | 3
CCCOc1ccc(C(=O)CCN2CCOCC2)cc1 | - | . | . | . | . | .
COc1ccc(CCNC(=O)C(C(C)C)N2C(=O)c3ccccc3C2=O)cc1OC (stereo not given) | - | . | . | . | . | .

From PubChem BioAssay
